Many of the other results were omitted from the sample, so hits are more common in it than they were.
GIRK2 act: GIRK2 channel activators by thallium flux; HEK293 GIRK2/NPY4 cells, thallium flux fluorescence; activation (% efficacy), % for hits at 37.5 µM; 34,000 tested, under 10 active;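 active means primary screen hit, no activity in plain HEK293 cells, and in GIRK2-only cells above 5% efficacy rising with concentration; inactive means the rest, including fluorescent compounds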;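 further: efficacy is normalized control-subtracted fluorescence 15 s after thallium addition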
Target sequence (P48051 whole entry, looked up): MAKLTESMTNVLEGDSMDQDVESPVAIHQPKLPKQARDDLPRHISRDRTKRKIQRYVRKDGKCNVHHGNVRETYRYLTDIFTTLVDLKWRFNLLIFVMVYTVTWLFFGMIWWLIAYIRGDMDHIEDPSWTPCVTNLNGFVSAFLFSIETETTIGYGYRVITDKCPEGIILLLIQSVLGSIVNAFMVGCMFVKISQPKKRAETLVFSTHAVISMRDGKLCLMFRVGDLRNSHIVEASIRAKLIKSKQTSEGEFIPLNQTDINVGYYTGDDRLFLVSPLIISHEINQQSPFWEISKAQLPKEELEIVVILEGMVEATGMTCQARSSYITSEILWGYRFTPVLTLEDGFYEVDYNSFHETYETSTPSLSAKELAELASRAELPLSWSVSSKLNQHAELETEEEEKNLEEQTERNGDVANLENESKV
AMPAR-TARP mod: modulates AMPAR-stargazin complexes; HEK293 GluA2+stargazin, membrane potential dye (FDSS), glutamate EC50; hits were called plate by plate, in both directions; calls only at 30 µM; hit rate 3.5% among 40,000; AID 1259245;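 active means any of four per-well response measures lying three or more SD from its plate-wide compound average, in either direction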
* = called active by the depositor; i = inactive; / = no result given; + = active, no number; ! = a repeat was not active.

SMILES	GIRK2 act	AMPAR-TARP mod
CC(C)OCCCNC(=O)C(=O)NC1CCCCC1	i	/
COc1ccc(C)cc1S(=O)(=O)Nc1ccc(N2CCCCS2(=O)=O)cc1	/	i
Cc1cn2c3c(=O)n(Cc4ccc(Cl)cc4Cl)c(=O)n(C)c3nc2n1CCO	i	i
C=CCN1CC(c2nc3ccccc3n2CC(O)COc2c(C)cccc2C)CC1=O (configuration not stated)	i	+
COc1ccc(S(=O)(=O)Nc2ccc(-n3nnn(CC(N)=O)c3=O)cc2)cc1OC	i	i
CCOCCn1c(N2CCN(CC)CC2)nc2c1c(=O)[nH]c(=O)n2C	/	i
O=S(=O)(NCC(O)(c1ccco1)C1CC1)c1ccc2c(c1)OCCO2 (configuration not stated)	i	i
CSc1ccccc1C(=O)N(C(=O)N1CCCCC1)c1ccc(Cl)cc1	/	i
COc1ccc(/C=C2\Oc3c(cc4c(c3C)OCN(Cc3ccco3)C4)C2=O)cc1OC	i	+
CCOC(=O)c1ccc(NC(=O)c2ccn(C)n2)cc1	i	i
O=S(=O)(/C=C/c1ccccc1)N1CCC(COCc2ccc(Cl)cc2)CC1	i	i
CCOC(=O)c1sc(NC(=O)C2CCCN2S(C)(=O)=O)c(C(=O)OCC)c1C (configuration not stated)	i	i
Cc1ccc(-n2nc3c(c2-n2cccc2)CN(C(=O)c2ccsc2)C3)cc1	i	+
Cc1cccc(Nc2ccc(N3CCN(C(=O)c4ccccc4)CC3)nn2)n1	i	/
Cc1cc([N+](=O)[O-])ccc1NC(=O)c1ccc(=O)n(Cc2ccccc2)c1	i	i
COc1ccc(CCC(=O)Nc2sc(SCC(N)=O)nc2-c2ccccc2)cc1	i	i
COc1ccc(S(=O)(=O)NCC(O)c2ccc(C(F)(F)F)cc2)c(C)c1 (configuration not stated)	i	+
Cn1c(O)c(N=Nc2nc3c(c(=O)n(C)c(=O)n3C)n2Cc2ccccc2)c(=O)n(C)c1=O	/	+
O=S(=O)(Nc1ccc(Br)cc1)N1CCOCC1	/	i
CCN1CC(c2nc3ccccc3n2Cc2c(Cl)cccc2Cl)CC1=O (configuration not stated)	/	+
Cc1ccc(Cl)c2sc(N(CCCn3ccnc3)C(=O)c3cccs3)nc12	i	+
COc1ccc(C(=O)Nc2ccc(N3CCCC3=O)cc2)cc1	i	+
Nc1ccc2c3c(cccc13)C(=O)N(c1ccccc1)C2=O	/	+
O=C(CSc1ccc(-n2cccn2)nn1)NC1CCCCC1	i	i
O=C(Nc1ccc(SCC(=O)N2CCCCC2)nn1)c1cccc(F)c1	i	i
SMILES	GIRK2 act	AMPAR-TARP mod
Cc1n[nH]c(C)c1S(=O)(=O)N1CCN(c2ccc(-c3ccccn3)nn2)CC1	i	+
CCOc1ccc(Cl)cc1S(=O)(=O)N1CCCC(C)C1 (configuration not stated)	/	+
COc1cn(CC(=O)Nc2ccc3c(c2)OCCO3)c(CSc2ccc(F)cc2)cc1=O	i	i
COc1ccccc1NC(=O)CSc1nc(-c2ccccc2)[nH]c1S(=O)(=O)c1ccccc1	i	+
Cc1ccsc1C(O)CNC(=O)Cc1ccccc1Cl (configuration not stated)	i	i
O=C(NCc1ccccc1)c1ccc(Cn2c(=S)[nH]c3ccc(Br)cc3c2=O)cc1	i	i
COc1cc(OC)cc(C2=NC3(CCCC3)N=C2SCC(=O)Nc2ccccc2)c1	i	+
COc1cccc(C(CNC(=O)c2cccc3ccccc23)N2CCOCC2)c1 (configuration not stated)	/	+
CC(C)S(=O)(=O)c1ccc(CC(=O)N2CCC(c3ccsc3)CC2)cc1	i	+
CCOCCn1c(=O)c2c(nc3n(-c4ccc(C)c(C)c4)c(C)cn23)n(C)c1=O	/	i
COc1ccc(Cl)cc1S(=O)(=O)N1CCN(S(=O)(=O)c2cc(Cl)ccc2OC)CC1	/	i
Cc1ccc(C(=O)N2CCN(c3nc(C)cc(N4CCCCC4)n3)CC2)cc1	/	i
COc1ccc(-c2nnc(NC(=O)C3CCCCC3)o2)cc1OC	i	i
COc1ccc(CC(=O)Nc2ccc3c(c2)N(C(C)=O)CC3)cc1	i	i
O=C(NC12CC3CC(CC(C3)C1)C2)N1CCC(c2cccs2)CC1	i	+
COc1ccc(S(=O)(=O)CC(=O)Nc2nc(-c3cc(Cl)ccc3Cl)cs2)cc1	i	i
COc1cc(OC)cc(C(=O)Nc2nnc(-c3ccc(OC)c(OC)c3)o2)c1	i	+
Cc1nc2ccc(NC(=O)c3cccc(S(=O)(=O)C(C)C)c3)cc2s1	i	i
Cc1c(C)n2c3c(=O)n(CC(N)=O)c(=O)n(C)c3nc2n1C1CCCCC1	/	+
COc1ccc(C(=O)CSc2ccnc3c2c(=O)n(C)c(=O)n3C)cc1	i	i
CN1CC(c2nc3ccccc3n2Cc2ccccc2F)CC1=O (configuration not stated)	/	i
Cc1cc(C)c2c(n1)nn1c(N3CCN(CCOc4ccc(Cl)cc4)CC3)cc(C)nc21	/	i
CCOc1ccccc1C(=O)N1CCN(c2ncnc3c2nnn3-c2ccc(OC)cc2)CC1	/	+
COc1ccc(C(=O)CSc2nc(CC(=O)NC3CCCCC3)cs2)cc1	i	/
CCN(C1CCCCC1)S(=O)(=O)c1cc(C(C)C)c(C)cc1OC	/	+
SMILES	GIRK2 act	AMPAR-TARP mod
Cc1nc(NC(=O)Cn2c(-c3cnccn3)nc3ccccc32)sc1C(=O)N(C)C	i	i
COc1cc(C(C)=O)ccc1OCC(=O)Nc1ccc(-c2cn3ccsc3n2)cc1	i	i
COc1ccc2sc(=NC(=O)c3ccno3)n(CCSC)c2c1	i	+
CCc1ccc(Oc2cc(N3CCC(C(=O)NCc4cccc(Cl)c4)CC3)ncn2)cc1	i	i
O=C(CCn1c(=O)[nH]c2ccccc2c1=O)Nc1ccc(Cl)cc1	i	i
O=C(O)CN(CC(O)Cn1c2ccccc2c2ccccc21)S(=O)(=O)c1ccccc1 (configuration not stated)	i	i
O=C(Cc1cccs1)N1CCN(c2ccccn2)CC1	/	i
O=C(Cc1cc(-c2ccc3c(c2)OCO3)on1)Nc1ccccc1C(F)(F)F	i	i
CC(C)CCN1C(=O)C(C)(C)COc2cc(NC(=O)COc3ccccc3)ccc21	/	i
COc1ccc(N2CCN(C(=O)COc3ccc4ccccc4c3)CC2)nn1	i	/
Cc1ccc(Cn2c(C3CC(=O)N(C)C3)nc3ccccc32)cc1 (configuration not stated)	/	i
CC(C)NC(=O)CSc1nnc(N2CCN(c3ccc(F)cc3)CC2)s1	i	+
CCc1cccc(CC)c1NC(=O)c1ccc([N+](=O)[O-])cc1Cl	i	i
CC(O)(CNC(=O)Nc1ccc(Cl)c(Cl)c1)c1ccc2c(c1)OCO2 (configuration not stated)	i	+
CC(C)c1nnc(C2CCN(C(=O)CCSc3ccccc3)CC2)o1	i	i
O=C1NC2(CCN(Cc3ccc(Cl)cc3)CC2)C(=O)N1CCOc1ccccc1	i	i
Cc1cc(NC(=O)C(=O)NCC(c2ccccc2)N(C)C)c2ccccc2n1 (configuration not stated)	i	i
